Laboratory results: publication PMC5540273 (PLoS ONE, 2017)

These compounds were tested on CDK4-cyclinD1. Conditions: concentration: 1 μM, replicates: in singlicate; n = 1.
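Further: KINOMEscan kinase panel screen.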

Row | SMILES | %Inh [%]
1 | COc1cccc(C(=O)Nc2cccc(Oc3ccc4nc(NC(=O)C5CC5)cn4n3)c2)c1 | 1
2 | Cl.Cl.NCC(NC(=O)c1cc(-c2ccccc2)c(-c2ccnc3[nH]ccc23)s1)c1ccccc1 (centres unmarked) [GSK1321561] | 0
3 | CC(=O)Nc1nc2cnc(Nc3cc(NC(=O)c4cccc(C5(C#N)CC5)c4Cl)ccc3C)nc2s1 | 0
4 | COc1cccc(NC(=O)NC2CCN(c3ccnc(Nc4cc(OC)c(OC)c(OC)c4)n3)C2)c1 (centres unmarked) [GSK1379763] | 0
5 | COc1cc2c(cc1OCCN1CCNCC1)ncc1c3ccc(C#N)cc3[nH]c21 | 31
6 | CSc1cccc2c(-c3ccncn3)c(-c3ccc(F)cc3)nn12 [GW514786] | 13
7 | Cn1cc(-c2ccc3c(c2)CCN3C(=O)Cc2cccc(Cl)c2)c2c(N)ncnc21 [GSK2606590] | 0
8 | CCS(=O)(=O)c1ccc(OC)c(Nc2nccc(-c3c(-c4cccc(NC(=O)c5c(F)cccc5F)c4)nn4ncccc34)n2)c1 [GSK326180] | 0
9 | CCn1c(-c2nonc2N)nc2c(C#CC(C)(C)O)ncc(OCCCCN)c21.O=C(O)C(F)(F)F.O=C(O)C(F)(F)F [GSK507274] | 0
10 | O=C(Nc1cccc(-c2nn3ccccc3c2-c2ccnc(Nc3cccc(C(F)(F)F)c3)n2)c1)c1c(F)cccc1F [GSK292658] | 0
11 | CN(c1ccc(NC(=O)Nc2cc(C(F)(F)F)ccc2F)cc1)c1ccnc(Nc2ccc(S(N)(=O)=O)cc2)n1 [GW809893] | 14
